Measured values from PubChem BioAssay (NCI).
This is part of a sample that, as a whole, favours compounds with a hit. Of some 83,000 tested, about 20% had one in any assay.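 Growth was measured after 48 h exposure to one concentration of compound in 96-well plates. Values under 10 count as active.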 Unmarked numbers belong to inactive results. Active and inactive are the calls of the source.

tested on: HL-60(TB) leukemia; experiment: NCI-60 one-dose screen, 48 h (100 = growth as untreated, 0 = no growth, -100 = all killed); conditions: 10 µM unless noted

| Compound | growth |
| --- | --- |
| Clc1ccc2c(c1)N(C1CCCN(Cc3ccccc3)C1)c1ccccc1S2 (stereo not given) | 28.5% |
| N#Cc1ccc2nc[nH]c2c1 | 101% |
| NC1=NN(O)C2=CC([N+](=O)[O-])C=CC2=N1 (stereo not given) | 103% |
| CCCNc1nc2ccccc2c2c1S(=O)(=O)c1ccc(Cl)cc1C2=O | -14.1% (active) |
| Cc1cc2c(cc1[N+](=O)[O-])NC(CNC(C)C)CC2 (stereo not given) | 90.9% |
| CC1(C)N=C(N)N=C(N)N1c1ccc(CCc2ccccc2)c(Cl)c1 | 2.09% (active) |
| O=C(Nc1ccc(Cl)c(Cl)c1)O/N=C\c1c(Cl)ccc([N+](=O)[O-])c1Cl | -61.4% (active) |
| Cc1cc(C)c(O)c(C(=O)CC(Br)C(=O)O)c1 (stereo not given) | 79.8% |
| Cc1ccc(C(=O)C2C(=O)C3CCC2C3)cc1 (stereo not given) | 98.3% |
| O=C1NCCN1/N=C/c1c(Cl)n(Cc2ccc(Cl)cc2)c2ccccc12 | 74.4% |
| COc1cc(C2CC(c3cccc(Nc4ccncc4)c3)=NN2c2cc(Cl)cc(Cl)c2)cc(OC)c1OC (stereo not given) | -44.7% (active) |
| CCc1cc(C)cc(O)c1 | 105% |
| COc1ncnc2c1ncn2C/C(Br)=C(\Br)CCl | 47.1% |
| COc1ccc(C(=O)c2cc3c(N)c(C(=O)Nc4cccc(Cl)c4)sc3nc2C)cc1 | -45.3% (active) |
| COc1ccc2c(c1)c(-c1nc(-c3c[nH]c4c(Cl)nccc34)cs1)cn2C | 108% |
| Cc1cc(O)c(C2=NN(c3ccc(S(N)(=O)=O)cc3)C(c3ccccc3O)C2)cc1Cl (stereo not given) | -35.4% (active) |
| CC(C)(C)c1ccc([I+]c2ccc(C(C)(C)C)cc2)cc1 | -38.7% (active) |
| Cn1c2ccccc2c2c3c(c4c5cccnc5[nH]c4c21)C(=O)N(O)C3=O | 17.2% |
| CCCCCCCCN(CCCCCCCC)CC(O)c1cc(-c2ccccc2)nc2ccc(OC)cc12 (stereo not given) | -28.4% (active) |
| COC(=O)OC1C(O[C@H]2C[C@H]3[C@@H]4CC=C5C[C@@H](O)CC[C@]5(C)[C@H]4CC[C@]3(C)[C@H]2[C@H](C)C(=O)CCC(C)C)OCC(O)C1OC1OCC(O)C(O)C1OC(=O)c1ccc(OC)cc1 (stereo not given in full) | -22.3% (active) |

| Compound | growth |
| --- | --- |
| CCc1ccc(OC(=O)CCl)cc1 | 102% |
| N=C(N)c1ccc(-c2ccc(-c3ccco3)o2)cc1F | -17.1% (active) |
| O=C1/C(=C/c2ccc(O)cc2)COc2ccc(O)c(O)c21 | -19.3% (active) |
| O=[N+]([O-])c1cc(S(=O)(=O)Nc2ccccc2)ccc1Cl | 71.3% |
| Cn1nc(C(F)(F)F)cc1-c1c[nH]c(OCc2ccc(Cl)cc2)c(-c2ccc(Cl)c(C(F)(F)F)c2)c1=O | -28% (active) |
| Cc1cc(Nc2cccc(F)c2)nc(NCc2ccccc2)n1 | 24.1% |
| Cn1cc(-c2csc(-c3cn(CCNC(=O)OC(C)(C)C)c4ccc(F)cc34)n2)c2cccnc21 | 42.7% |
| O=C1Nc2ccccc2C1(c1c[nH]c2ccccc12)c1c[nH]c2ccccc12 | 77.8% |
| C=C(C)[C@@H]1CC[C@]2(C(=O)OCCOCCOCC[P+](c3ccccc3)(c3ccccc3)c3ccccc3)CC[C@]3(C)[C@H](CC[C@@H]4[C@@]5(C)CC[C@H](C)C(C)(C)[C@@H]5CC[C@]43C)[C@@H]12 | -72.5% (active) |
| O=C1C(Cl)=C(NCCN2CCOCC2)C(=O)c2ncccc21 | -45.5% (active) |
| O=C(O)CN1C(=O)c2cccc3cccc(c23)C1=O | 118% |
| CC1=CC(=NC(=O)CBr)C=C/C1=N\S(=O)(=O)c1ccccc1 | 67.2% |
| CCCc1cc2cc(-n3nc(C)c4c3CC(C)(C)CC4=O)cc(NC3CCSCC3)c2c(=O)[nH]1 | 49.4% |
| Cc1[nH]c(-c2nc3ccccc3[nH]2)c(C)c1C(=O)N1CCc2sccc2C1 | 99.3% |
| COc1cc2c(cc1OCCCCn1c(-c3cc(=O)c4ccccc4o3)nc3ccccc31)N=C[C@@H]1CCCN1C2=O | 91.2% |
| CCOC(=O)C1=C(C(F)(F)F)NC(=S)NC1CN1C(=O)c2ccccc2C1=O (stereo not given) | 86.7% |
| COc1ccc(-c2nnc3n(C)c(=O)c4ccccc4n23)cc1O | -22% (active) |
| CCC(=O)Nc1ccccc1C#C/C=C\C#Cc1ccccc1C(F)(F)F | 17.3% |
| O=C(CCCCCCN1CC(=O)N2[C@@H](c3ccc(Cl)c(Cl)c3)c3[nH]c4ccccc4c3C[C@H]2C1=O)NO | -11.8% (active) |
| COc1cc(-c2ccc3c(c2)NC(=O)/C3=C\c2ccc[nH]2)ccc1O | -12.6% (active) |
